These results are taken from PubChem BioAssay (NCATS).

Records with an inconclusive call do not appear. Values without a mark were called inactive. Calls of active or inactive are those of the source. The call rests on the fitted dose curve; in most records, active means well fitted inhibition curve with a large enough effect; inconclusive means small, poorly fitted or top-dose-only effect; inactive means flat fitted curve, though single readings scatter.

The test system of one test is CRL-7250. The test is described as follows: Cytotoxic Profiling of Annotated Libraries Using Quantitative High-Throughput Screening (AID 1296008). Further: potency means the concentration at half of the fitted maximal effect. On max response: on the % scale 0 is the no-effect control and ±100 the full control effect. Particulars: Five cell lines viability, CellTiter-Glo ATP luminescence, 48-72 h; max response: stronger effect = lower value. In short, it runs like this:
(§1)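 Cells exposed to compounds for 48 or 72 hr at 37 degrees Celsius. Viability read as ATP-coupled luminescence with CellTiter-Glo after 10 min at room temperature.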

A further test relates to HEK293. Described as above. To be noted: Five cell lines viability, CellTiter-Glo ATP luminescence, 48-72 h; max response: stronger effect = lower value. In short, it runs like this:
as §1
(In ATP-based viability assays light output follows the ATP content of the culture.)

The subject of the next test is KB-3-1. Described as above. To be noted: Five cell lines viability, CellTiter-Glo ATP luminescence, 48-72 h; max response: stronger effect = lower value. The procedure, abridged:
as §1

In a further test the test system is NIH3T3. The description is as above. Particulars: Five cell lines viability, CellTiter-Glo ATP luminescence, 48-72 h; max response: stronger effect = lower value. In short, it runs like this:
as §1

The next test has as its system HEK293T. Kind of test: qHTS assay to identify novel small-molecules to repurpose for Merkel cell carcinoma treatment (AID 1296009). Particulars: MCC and control cell lines, CellTiter-Glo viability, 72 h; at 44.8 µM (top of the series) unless noted. In short, it runs like this:
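Dose-response viability screen; 72 hr exposure at 37 degree celsius; CellTiter-Glo added, 10 min room temperature, luminescence read; RLUs scaled between no-cell and DMSO wells.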

For another test, the system named is HaCat. The test is described as follows: Cytotoxic Profiling of Annotated Libraries Using Quantitative High-Throughput Screening (AID 1296008). Further: potency means the concentration at half of the fitted maximal effect. On max response: on the % scale 0 is the no-effect control and ±100 the full control effect. Particulars: Five cell lines viability, CellTiter-Glo ATP luminescence, 48-72 h; max response: stronger effect = lower value. In short, it runs like this: as §1
Further: nearly all actives have a fitted effect of over 60% in size.

For `CC1CCC2(OC1)OC1CC3C4CCC5C[C@@H](O[C@@H]6O[C@H](CO[C@@H]7OC[C@@H](O)[C@H](O)[C@H]7O)[C@H](O)[C@H](O)[C@H]6O)CC[C@]5(C)C4CC[C@]3(C)C1C2C` (stereo partly drawn), the max response in the test on CRL-7250 was -3.87%; with KB-3-1, 9.78%. The molecule was classed as inactive in the test with HEK293 and in the test on NIH3T3. In the test on HEK293T, the outcome was “inactive [at 17.4 µM]”.
For the molecule `C[C@]12C[C@@H](O)[C@@H]3C[C@@]1(O[C@@H]1O[C@H](CO)[C@@H](O)[C@H](O)[C@H]1O)[C@]3(COC(=O)c1ccccc1)C(=O)O2`, the max response in the test on CRL-7250 is -9.75%; in the test with KB-3-1, 4.54%. Besides, the result in the test with HEK293 and in the test with NIH3T3 was inactive. Besides, the outcome with HEK293T was “inactive [at 17.4 µM]”.
As for `CC(NC(=O)C(O)C(C)C)C(=O)NC1C(=O)N(C)CCc2ccccc21` (stereo not drawn), in the test on CRL-7250, the max response was -0.526%. Moreover, the molecule was classed as inactive in the test with HEK293, in the test with KB-3-1, in the test on NIH3T3 and in the test on HEK293T.
Turning to `C/C=C/C=C/[C@@H]1O[C@](O)([C@H](CC)C(=O)NC/C=C/C=C(\C)[C@@H](OC)[C@@H](C)C2OC(/C=C/C=C/C=C(\C)C(=O)c3c(O)cc[nH]c3=O)[C@H](O)[C@@H]2O)[C@H](O)[C@H](O)C1(C)C` (stereo partly drawn), the max response with CRL-7250 is 2.59%; in the test with HaCat it was -11.5%; in the test on KB-3-1 it was 2.01%; in the test on NIH3T3, -4.29%.
`CC/C=C\CCO[C@@H]1O[C@H](CO[C@@H]2OC[C@H](O)[C@H](O)[C@H]2O)[C@@H](O)[C@H](O)[C@H]1O`: the outcome in the test with CRL-7250, in the test with HEK293, in the test with KB-3-1 and in the test on HEK293T was inactive. The max response in the test with NIH3T3 was -20.8%.
Take `CC1(C)CC[C@]2(C(=O)O)CC[C@]3(C)C(=CCC4[C@@]5(C)C[C@@H](O)[C@H](O)C(C)(C)C5CC[C@]43C)C2C1` (stereo partly drawn): the molecule was called inactive in the test on CRL-7250, in the test on HEK293 and with KB-3-1. Moreover, the max response in the test with NIH3T3 was 4.86%. Further, the outcome with HEK293T is “inactive [at 17.4 µM]”.
As for `Cc1cn(C2C=CC(CO)O2)c(=O)[nH]c1=O` (stereo not drawn), the max response is -8.63% with CRL-7250, -43.4% in the test on HaCat, 6.19% with KB-3-1 and -7.77% with NIH3T3.
In the case of `Cc1cc(=O)oc2c(C=O)c(O)ccc12`, the max response in the test with CRL-7250 was 0.427%; with NIH3T3 it was -0.325%. Also, the molecule was called inactive with HEK293, with KB-3-1 and with HEK293T.
Turning to `O=C(O)c1ccccc1NC(=O)N1CCC(c2ccccc2C(F)(F)F)CC1`, the outcome in the test with CRL-7250, in the test on HEK293, in the test with NIH3T3 and in the test on HEK293T was inactive. The max response with KB-3-1 is -2.67%.
`O=C1NC(Cc2c[nH]c3ccccc23)C(=O)NC1Cc1c[nH]c2ccccc12` (stereo not drawn): the max response with CRL-7250 is -0.609%; in the test with NIH3T3, -2.22%. In addition, the molecule was called inactive in the test on HEK293, with KB-3-1 and with HEK293T.
Consider `CC1CCN(C(=O)CC#N)CC1N(C)c1ncnc2[nH]ccc12` (stereo not drawn), for which the max response in the test on CRL-7250 was 0.271%. For the same molecule, the outcome in the test on HEK293, with KB-3-1 and with HEK293T was inactive.
For `C=C(C)C1CCC2(C(=O)O[C@@H]3O[C@H](CO[C@@H]4O[C@H](CO)[C@@H](O)[C@H](O)[C@H]4O)[C@@H](O)[C@H](O[C@@H]4O[C@@H](C)[C@H](O)[C@@H](O)[C@H]4O)[C@H]3O)CCC3(C(=O)O)C(CCC4C5(C)CCC(O)C(C)(C)C5CCC43C)C12` (stereo partly drawn), the call in the test on CRL-7250, in the test on HEK293, with KB-3-1 and in the test on NIH3T3 was inactive. Besides, in the test with HEK293T, the outcome was “inactive [at 9.27 µM]”.
Turning to `C=C[C@H]1C(O[C@@H]2O[C@H](CO)[C@@H](O)[C@H](O)[C@H]2O)OC=C2C(=O)N3CCc4c([nH]c5ccccc45)C3CC21` (stereo partly drawn), the call in the test with CRL-7250, with HEK293 and in the test with KB-3-1 was inactive. Also, the max response in the test on NIH3T3 was 2.27%. In addition, the outcome in the test with HEK293T was “inactive [at 17.4 µM]”.
With `CC1CC(O)C2(OC1=O)OC1C(O)C3C4CCC5CC(OC6OC(CO)C(O)C(O)C6OC6OC(C)C(O)C(O)C6O)CCC5(C)C4CCC3(C)C1C2C` (stereo not drawn), in the test on CRL-7250, the max response was -9.09%. Moreover, the outcome in the test with HEK293, in the test with KB-3-1 and in the test on NIH3T3 was inactive. The outcome in the test with HEK293T was “inactive [at 17.4 µM]”.
With `CC(C)S(=O)(=O)N[C@H]1CCOC[C@@H]1c1ccc(-c2ccc(C#N)s2)cc1`, the molecule was called inactive with CRL-7250, with HaCat and in the test on KB-3-1. The max response with NIH3T3 was -6.39%.
Consider `CCCCOC(=O)NC(=O)C1c2ccccc2Oc2ccccc21`, for which the max response with CRL-7250 is -2.73%; in the test with KB-3-1, 2.73%; with NIH3T3, -5.65%. The molecule was classed as inactive in the test with HEK293 and with HEK293T.
As for `O=C1NC2CCc3nc4ccccc4c(=O)n3C2=Nc2ccccc21` (stereo not drawn), the max response is 2.4% in the test on CRL-7250, 3.54% with HaCat and 4.44% in the test on NIH3T3. The call in the test on KB-3-1 was inactive.
In the case of `Nc1nc(-n2cc(C(=O)O)c(=O)c3cc(F)c(N4CC(O)C4)c(Cl)c32)c(F)cc1F`, the max response in the test with CRL-7250 is -9.26%; in the test with KB-3-1, -18.7%; in the test on NIH3T3 it was 2.73%. Besides, the molecule was called inactive with HEK293 and with HEK293T.
In the case of `C[C@@H]1C[C@@H]2O[C@H]2/C=C\C=C\C(=O)Cc2c(Cl)c(O)cc(O)c2C(=O)O1`, the Potency was 4.53 µM (active) in the test with CRL-7250, 3.6 µM (active) with HaCat and 2.27 µM (active) with KB-3-1.
